High-throughput results from PubChem BioAssay.
The list is not random: actives were taken first. Their share in the collection is about 1.8%.
TRPML1 ag: qHTS for Agonists of the Human Mucolipin Transient Receptor Potential 1 (TRPML1); Mucolipin-1 (Homo sapiens), Q9GZU1; 0.12% of 410,000 active; TRPML1-expressing cells, Ca2+ dye fluorescence, FDSS; activation, % (test concentration not listed); in the data active means activation above about 50%; inconclusive means mostly about 30% to 49%
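Tet-induced TRPML1-DL cells, 1,500 per well, cultured overnight, were loaded with a no-wash Ca2+ dye for 45–90 min. Calcium fluorescence was recorded on the FDSS for 110 s after compound addition, before the EC80 agonist (4 uM 54-4) was added.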
TRPML1 blocker: qHTS for Inhibitors of the Human Mucolipin Transient Receptor Potential 1 (TRPML1); Mucolipin-1 (Homo sapiens), Q9GZU1; TRPML1-inducible cells, Ca2+ dye fluorescence, FDSS; stronger effect = lower value; inhibition of EC80 agonist-evoked calcium signal; activity change, negative = inhibition, % (test concentration not listed); 0.02% of 390,000 active; AID 624415, 2012; in the data active means activity change below about -50%; inconclusive means between about -30% and that limit;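 further: stimulus is agonist 54-4 at its EC80 concentration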
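Calcium fluorescence in TRPML1-DL cells induced overnight with Tet: a 110 s read after compound pin addition, then a 110 s antagonist read after challenge with 54-4 at 4 uM final (EC80).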
GLP-1R agonist: qHTS of GLP-1 Receptor Agonists; HEK293 GLP-1R CRE-luciferase, luminescence, 4-6 h; cells express a hypersensitive GLP-1R form; AID 624172, 2012; 0.007% of 380,000 active; Glucagon-like peptide 1 receptor (Homo sapiens), P43220; Potency, µM (series often up to 45.6 µM), actives largely listed as activators
Target sequence (P43220 whole entry, looked up): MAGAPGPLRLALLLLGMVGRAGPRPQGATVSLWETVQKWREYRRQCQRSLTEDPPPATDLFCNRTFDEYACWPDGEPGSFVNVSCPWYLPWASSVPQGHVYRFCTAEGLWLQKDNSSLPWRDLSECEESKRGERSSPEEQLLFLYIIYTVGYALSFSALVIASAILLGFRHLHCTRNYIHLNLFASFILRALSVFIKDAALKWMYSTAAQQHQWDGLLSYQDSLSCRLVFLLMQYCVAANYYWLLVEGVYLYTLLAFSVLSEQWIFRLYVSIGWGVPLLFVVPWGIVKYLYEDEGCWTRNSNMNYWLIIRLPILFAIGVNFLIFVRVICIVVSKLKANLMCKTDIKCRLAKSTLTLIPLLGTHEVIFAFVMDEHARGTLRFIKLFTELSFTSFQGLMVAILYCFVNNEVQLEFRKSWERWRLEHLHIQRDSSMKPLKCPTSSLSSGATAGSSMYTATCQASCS
HEK293 tox: qHTS of GLP-1 Receptor Inverse Agonists: Cytotox Screen. HEK293 cAMP-luciferase reporter cells, luminescence, 24 h. Potency, µM (doses to about 38.3 µM), hits mostly inhibitors. 0.13% of 410,000 active. AID 624418, 2012;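 further: loss of luciferase light is scored as toxicity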
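To flag toxic compounds, the library was rerun on cells for 24 hr at 37 deg C and 5% CO2. Viability-linked luminescence was captured 12 min after adding luciferase detection reagent.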
GLP1R inv ag: qHTS of GLP-1 Receptor Inverse Agonists (Inhibition Mode); Glucagon-like peptide 1 receptor (Homo sapiens), P43220; HEK293 GLP-1R CRE-luciferase, luminescence, 24 h; GLP-1R form is constitutively active; Potency, µM (highest dose often 38.3 µM), usual class: inhibitors; 1.6% of 410,000 active; further: nearly all actives have a fitted effect of over 55% in size
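Using stably transfected HEK293 (constitutively active GLP-1R, cAMP-luciferase reporter), compounds were incubated 24 hr and luciferase measured by luminescence.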
Large screens that a line does not name were inactive. Unless noted, the call rests on the fitted dose curve; in most records, active means well fitted curve in the direction sought with a large enough effect; inconclusive means small, poorly fitted or top-dose-only effect, or another doubt; inactive means no such curve, though single readings can be large; an effect the other way counts as inactive or inconclusive.

CS(=O)(=O)c1ccc(C(=O)C2C(=O)CCCC2=O)c([N+](=O)[O-])c1	none (no result: TRPML1 ag, TRPML1 blocker, HEK293 tox, GLP1R inv ag)
CN[C@H]1C[C@@H](N)[C@H](O)[C@@H](O[C@@H]2O[C@H](CO)[C@H](O)[C@@H]3O[C@]4(O[C@@H]23)O[C@H]([C@@H](N)CO)[C@H](O)[C@@H](O)[C@H]4O)[C@@H]1O	none (no result: TRPML1 ag, TRPML1 blocker, HEK293 tox, GLP1R inv ag)
COc1ccc(Cl)cc1NC(=O)CN(C)C(=O)c1ccc(N2CCCCC2)c([N+](=O)[O-])c1	TRPML1 ag 61.4, HEK293 tox inconclusive, GLP1R inv ag inconclusive
COc1ccc(Cl)cc1NC(=O)CCCS(=O)(=O)c1nc(-c2ccc(OC)c(OC)c2)cc(C(F)(F)F)n1	HEK293 tox inconclusive, GLP1R inv ag inconclusive (no result: GLP-1R agonist)
O=C(NCc1cccnc1)/C(=C\c1ccc(-c2ccc(Br)cc2)o1)S(=O)(=O)c1ccccc1	HEK293 tox inconclusive, GLP1R inv ag 1.8µM
c1cc2c(cc1C1CCCCC1)c1c3n2CCCNC3CCC1 (stereo unspecified)	HEK293 tox inconclusive, GLP1R inv ag 4µM
CC(C)(C)NC(=O)N1c2ccccc2Sc2ccccc21	GLP1R inv ag inconclusive (no result: TRPML1 ag, TRPML1 blocker)
O=S(=O)(NC1CN2CCC1CC2)c1ccc(Cl)cc1 (stereo unspecified)	HEK293 tox inconclusive
OC(c1cccc(Cl)c1)(c1cccc(Cl)c1)C1CN2CCC1CC2 (stereo unspecified)	HEK293 tox inconclusive, GLP1R inv ag 4µM
CC1CCC(C(C)C)C(OC(=O)Cn2c(COc3ccccc3)[n+](C)c3ccccc32)C1 (stereo unspecified)	HEK293 tox inconclusive, GLP1R inv ag inconclusive
O=C1C=CC2C3C(=O)N(c4ccccc4)C(=O)C3C1N2Cc1ccccc1 (stereo unspecified)	HEK293 tox 10µM, GLP1R inv ag inconclusive
CC1(C)CC[C@]2(C(=O)O)CC[C@]3(C)C(=CC[C@@H]4[C@@]5(C)CC[C@H](O[C@@H]6O[C@H](C(=O)O)[C@@H](O)[C@H](O[C@@H]7OC[C@H](O)[C@H](O)[C@H]7O)[C@H]6O)C(C)(C)[C@@H]5CC[C@]43C)[C@@H]2C1	TRPML1 ag inconclusive, HEK293 tox inconclusive, GLP1R inv ag inconclusive
C[C@H]1[C@@H](OS(=O)(=O)O)C[C@@H]2C[C@H]([C@@H](O)c3cc(=O)[nH]c(=O)[nH]3)NC3=NC[C@H]1N32	GLP1R inv ag 2.5µM (no result: HEK293 tox)
COc1ccc(NC(=O)CN(c2ccc([N+](=O)[O-])cc2)S(=O)(=O)c2ccccc2)cc1	HEK293 tox inconclusive, GLP1R inv ag 6.3µM
CCN1CCN(Cc2ccc(NC(=O)c3ccc(C)c(NC(=O)C(=O)c4c[nH]c5ccccc45)c3)cc2C(F)(F)F)CC1	HEK293 tox inconclusive, GLP1R inv ag 5.6µM
CC1CCC(C(C)C)C(OC(=O)Cn2c(-c3ccccc3)[n+](C)c3ccccc32)C1 (stereo unspecified)	HEK293 tox 8.9µM, GLP1R inv ag inconclusive
Cc1ccccc1-n1c(/C=C/c2c(C)[nH]c3ccccc23)nc2ccccc2c1=O	GLP1R inv ag 4µM (no result: GLP-1R agonist)
COc1ccccc1S(=O)(=O)N(C)C[C@@H]1Oc2cc(C#CCC(C)C)ccc2S(=O)(=O)N([C@H](C)CO)C[C@@H]1C	GLP1R inv ag inconclusive
C=CCC1(C(C)CCC)C(=O)NC(=O)NC1=O (stereo unspecified)	none (no result: TRPML1 ag, TRPML1 blocker, HEK293 tox, GLP1R inv ag)
CC1=Nc2cc(C(=O)NCCc3ccc(Cl)cc3)ccc2Sc2ccc(C)cc21	HEK293 tox inconclusive, GLP1R inv ag inconclusive (no result: GLP-1R agonist)
COc1ccc(C=CC(=O)c2c(OC)cc(OC)c(OC)c2O)cc1	HEK293 tox inconclusive, GLP1R inv ag inconclusive
O=C(COc1ccc(Cl)cc1)N(c1ccccc1Cl)C1CN2CCC1CC2 (stereo unspecified)	HEK293 tox inconclusive, GLP1R inv ag 2.5µM
O=C1c2[nH]nc(-c3ccccc3)c2C(c2ccccc2)N1c1cccc(C(F)(F)F)c1 (stereo unspecified)	HEK293 tox inconclusive, GLP1R inv ag inconclusive (no result: GLP-1R agonist)
Cc1ccc(C)c(Cn2c(C(=O)O)c(C=O)c3ccccc32)c1	none
Cc1ccc(S(=O)(=O)N(CC(=O)NCCSc2ccc(Cl)cc2)c2ccccc2C)cc1	GLP1R inv ag 11.2µM (no result: GLP-1R agonist)
c1cc2n(c1)-c1c(ccc3c1OCO3)CNC2c1ccc2c(c1)OCO2 (stereo unspecified)	GLP1R inv ag 8.91µM
Cc1nc2c(=O)n(C)c(=O)nc-2n(C)n1	HEK293 tox 2µM
C[C@H]1O[C@@H](O[C@H]2[C@@H](O)C[C@@H](O[C@H]3[C@@H](O)C[C@H](O[C@H]4CC[C@@]5(C)[C@H](CC[C@@H]6[C@@H]5CC[C@]5(C)[C@@H](C7=CC(=O)OC7)CC[C@]65O)C4)O[C@@H]3C)O[C@@H]2C)C[C@H](O)[C@@H]1O	none (no result: TRPML1 blocker, GLP-1R agonist, HEK293 tox, GLP1R inv ag)
O=c1c2cc(NC(=S)NCCCN3CCC(Cc4ccccc4)CC3)ccc2nc2n1CCCCC2	HEK293 tox inconclusive, GLP1R inv ag 2.2µM
CN(C)C(=O)Oc1ccc(OC(=O)c2ccccc2)cc1	none
CCCCn1c(SCC(=O)Nc2cc(C(F)(F)F)cc(C(F)(F)F)c2)nnc1C(CC)N(C)C (stereo unspecified)	HEK293 tox inconclusive, GLP1R inv ag inconclusive
Cc1ccccc1NC(=O)Nc1nc(C(N)C2CCCCC2)cs1 (stereo unspecified)	HEK293 tox inconclusive, GLP1R inv ag inconclusive (no result: TRPML1 blocker)
COc1cc(C2c3cc4c(cc3CC3COC(=O)C32)OCO4)cc(OC)c1OC (stereo unspecified)	HEK293 tox inconclusive, GLP1R inv ag 0.282µM (no result: TRPML1 ag, TRPML1 blocker)
Cc1cccc(Nc2nc(NCc3ccco3)c3ccccc3n2)c1	HEK293 tox inconclusive, GLP1R inv ag 2.2µM
CCNC(=O)COc1ccc(/C=C2\COc3ccccc3C2=O)cc1OC	HEK293 tox inconclusive, GLP1R inv ag inconclusive
C[C@@H]1CNC(=O)c2c(C(=O)Nc3cccc(Cl)c3)ncn21	none
O=c1[nH]cnc2[nH]cc(CN3CCCCC3)c12	none (no result: TRPML1 ag, TRPML1 blocker, HEK293 tox, GLP1R inv ag)
CCOP(=O)(OCC)C(NC(=O)Nc1ccc(Cl)c(Cl)c1)c1ccccc1 (stereo unspecified)	GLP1R inv ag 8.91µM
O=c1c2ccccc2nc(Cc2ccccc2)n1-c1cccc(O)c1	none
CN(C)C(Cc1ccccc1)C(=O)c1ccccc1 (stereo unspecified)	none
ClC1=C(Cl)[C@]2(Cl)[C@@H]3[C@@H]4C[C@@H]([C@H]5O[C@@H]45)[C@@H]3[C@@]1(Cl)C2(Cl)Cl	none (no result: TRPML1 ag, TRPML1 blocker, HEK293 tox, GLP1R inv ag)
O=C(NCC1=C(c2cccc3ccccc23)C[C@@H]2CC[C@H]1N2Cc1ccco1)c1ccc([N+](=O)[O-])cc1	GLP1R inv ag 3.55µM
